Records with an inconclusive call do not appear. Activity calls are given as the source filed them. The calls were made as follows: active = hit-call score of the fitted dose curve at least 0.9, where 1 is the maximum; inconclusive = response in the unintended direction; inactive = score below 0.9.
Test: ACEA_ER_AUC_viability: ACEA Biosciences xCELLigence Real-Time Cell Analysis on Estrogen Receptor Agonism for Viability (AID 2283782);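 also: continuous compound exposure with impedance area under curve over 80 h; hit means loss of impedance signal meaning reduced cell growth or viability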
Outline: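 T47D cells preconditioned in phenol red-free RPMI with charcoal-stripped FBS, then dosed with 8-point 1:4 series from 100 uM (up to 0.5% DMSO). Impedance monitored up to ~80 h; area-under-curve loss versus DMSO taken as viability.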

| SMILES | AC50 | outcome |
| --- | --- | --- |
| CC(CN1c2ccccc2Sc2ccccc21)N(C)C (configuration not stated) | 17.2 µM (active) |  |
| CC1CC(OC(=O)c2ccccc2O)CC(C)(C)C1 (configuration not stated) | 78.4 µM (active) |  |
| CCCC1CCC(=O)O1 (configuration not stated) |  | inactive |
| Cc1ccc2ccccc2n1 |  | inactive |
| C=C(C)C1CCC(C)CC1O (configuration not stated) | 50 µM (active) |  |
| CCCCc1ccc(N)cc1 |  | inactive |
| O=C1CCCCCCCCCCCCCCO1 |  | inactive |
| N#Cc1ccccc1 |  | inactive |
| O=C1c2ccccc2C(=O)N1SC1CCCCC1 | 50 µM (active) |  |
| Nc1cc([N+](=O)[O-])ccc1Cl | 76.3 µM (active) |  |
| COc1ccc(NC(=O)CC(C)=O)cc1 |  | inactive |
| Cc1cccc(C)c1[N+](=O)[O-] |  | inactive |
| CC(C)[C@H]1CC[C@@H](C)CC1=O |  | inactive |
| O=C(O)CCSCCC(=O)O |  | inactive |
| c1ccc2sc(SN(C3CCCCC3)C3CCCCC3)nc2c1 | 81.8 µM (active) |  |
| CCC(=O)OCc1ccccc1 |  | inactive |

| SMILES | AC50 | outcome |
| --- | --- | --- |
| CC1=CCC(O)(C(C)C)CC1 (configuration not stated) |  | inactive |
| OCc1cccnc1 |  | inactive |
| CCCCCCCCC |  | inactive |
| Nc1cc(N)cc(C(=O)O)c1 |  | inactive |
| NC(=O)c1ccccc1Cl | 27.1 µM (active) |  |
| CC(C)C(C)(C)C(C)(C)C(C)(C)S |  | inactive |
| CC(=O)OCCC(C)CC(C)(C)C (configuration not stated) |  | inactive |
| OC1C(O)C(O)C(O)C(O)C1O (configuration not stated) |  | inactive |
| CCCc1ccccc1O | 64.2 µM (active) |  |
| Nc1nc2ccc([N+](=O)[O-])cc2s1 | 50 µM (active) |  |
| CC1COc2ccccc2N1C(=O)C(Cl)Cl (configuration not stated) | 4.69 µM (active) |  |
| CC(C)c1cccc(O)c1 |  | inactive |
| Cc1ccc(O)c(C(C)(C)C)c1 | 26.2 µM (active) |  |
| O=C[C@H](O)[C@H](O)[C@H](O)CO | 23.6 µM (active) |  |
| CO[Si](CCCn1c(=O)n(CCC[Si](OC)(OC)OC)c(=O)n(CCC[Si](OC)(OC)OC)c1=O)(OC)OC | 21.7 µM (active) |  |
| CCCCCCOC(=O)CC | 23.9 µM (active) |  |
